# Experimental data from PubChem BioAssay (EPA / NIEHS).
# Results filed as inconclusive are left out. Active and inactive are the calls of the source. How the source made its calls, unless noted: active means hit-call score of the fitted dose curve at least 0.9, where 1 is the maximum; inactive means score below 0.9.
# Key:
# [1] = read-out: Vascular cell adhesion molecule 1 (VCAM1), VCAM1 (gene 7412); assay: BSK_LPS_VCAM1: BioMAP Diversity Plus: LPS Assay for Vascular cell adhesion molecule 1 (VCAM1) Biomarker Activity (AID 2283086); conditions: primary human HUVEC with PBMC; actives raise or lower the signal
# Summary of the method: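 HUVEC + PBMC co-culture, LPS system; compound 24 h; VCAM-1 by ELISA; bidirectional fit vs DMSO control; parallel SRB (0.1%, TCA-fixed, 560 nm) for cytotoxicity.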
# CD40, CD40 (gene 958) = assay: BSK_SAg_CD40: BioMAP Diversity Plus: SAg Assay for CD40 Biomarker Activity (AID 2283088); conditions: primary human HUVEC with PBMC; actives raise or lower the signal
# Summary of the method: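 Endpoint derived by fitting increases or decreases versus DMSO controls. CD40 is detected by fluorescence ELISA in a human vascular co-culture of endothelium and PBMC at 24 h.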
# [2] = read-out: Monocyte Chemoattractant Protein-1 (MCP1), CCL2 (gene 6347); assay: BSK_SAg_MCP1: BioMAP Diversity Plus: SAg Assay for Monocyte Chemoattractant Protein-1 (MCP1) Biomarker Activity (AID 2283090); conditions: primary human HUVEC with PBMC; actives raise or lower the signal
# Summary of the method: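 MCP-1 levels in the endothelial–PBMC SAg co-culture were quantified by ELISA at 24 h post-dosing; both increases and decreases versus DMSO scored. Cytotoxicity monitored by SRB total protein in parallel cultures.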
# [3] = read-out: E-selectin (Homo sapiens) (UniProt P16581); assay: BSK_SAg_Eselectin: BioMAP Diversity Plus: SAg Assay for Eselectin Biomarker Activity (AID 2283091); conditions: primary human HUVEC with PBMC; actives raise or lower the signal
# Summary of the method: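 Endpoint values derive from bidirectional fitting relative to DMSO, using ELISA-measured E-selectin in a human vascular co-culture (umbilical vein endothelium plus PBMC) sampled 24 h after dosing.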
# [4] = BSK_SAg_PBMCCytotoxicity: PBMC Cytotoxicity Assessment in the BioMAP Diversity Plus: SAg Assay (AID 2283093); conditions: primary human HUVEC with PBMC;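 further: PBMC viability measured as Alamar Blue reduction fluorescence at 546/580 nm; fitted both ways against DMSO so a hit may be loss or gain of signal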;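 on AC50: PBMC superantigen activated with SEB plus TSST-1 one hour after compound addition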
# Summary of the method: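 Human umbilical vein endothelial cells co-cultured with PBMC; PBMC (75,000/well) pre-treated with compound 1 h, then activated with SEB and TSST-1 (20 ng/mL final each) for 90 h. Alamar Blue added 6 h, fluorescence 546/580 nm; bidirectional fit versus DMSO.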
# [5] = read-out: Interleukin-8 (IL8), CXCL8 (gene 3576); assay: BSK_SAg_IL8: BioMAP Diversity Plus: SAg Assay for Interleukin-8 (IL8) Biomarker Activity (AID 2283094); conditions: primary human HUVEC with PBMC; actives raise or lower the signal
# Summary of the method: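 ELISA read-out of IL-8 in a primary human vascular co-culture (umbilical vein endothelium plus PBMC), taken 24 h after compound addition. Values derive from bidirectional fits against DMSO negative controls.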
# [6] = BSK_SAg_Proliferation: Cell Proliferation Assessment in the BioMAP Diversity Plus: SAg Assay (AID 2283095); conditions: primary human HUVEC with PBMC;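 further: relative cell number as total protein by SRB absorbance in sub-confluent culture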
# Summary of the method: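 Cells (endothelium plus PBMC, human primary) were dosed with chemical, cultured 96 h, fixed in 10% TCA and stained with 0.1% SRB. Absorbance at 560 nm gave relative protein, fitted bidirectionally relative to DMSO.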
# [7] = BSK_SAg_SRB: Viability Assessment in the BioMAP Diversity Plus: SAg Assay (AID 2283096); conditions: primary human HUVEC with PBMC;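 further: cells read one day after compound addition; hits may be either gain or loss of signal compared with DMSO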
# Summary of the method: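 Endothelial/PBMC primary human co-culture; compound 24 h; fix 10% TCA, stain 0.1% SRB, A560; protein content as cytotoxicity proxy; bidirectional curve fit, DMSO = baseline.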
# [8] = molecular target: Cytochrome P450 2C19 (Homo sapiens) (UniProt P33261); assay: NVS_ADME_hCYP2C19: NovaScreen (NVS) CYP450-related Enzyme Activity (ADME) Assay for human CYP2C19 (AID 2283113; active means hit-call score of the fitted dose curve at least 0.9, where 1 is the maximum;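 further: potency for inhibition seen as loss of fluorescent signal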)
# Summary of the method: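 Biochemical CYP2C19 inhibition screen: insect-cell recombinant protein plus fluorescent substrate, 1 h, fluorescence intensity. Acetonitrile defined baseline activity. Single 10 uM concentration in duplicate, with concentration-response follow-up for actives.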
# [9] = molecular target: human Caspase 5 (CASP5), CASP5 (gene 838) (UniProt P51878); assay: NVS_ENZ_hCASP5: NovaScreen (NVS) Enzymatic Assay for human Caspase 5 (CASP5) (AID 2283137; active means hit-call score of the fitted dose curve at least 0.9, where 1 is the maximum)
# Summary of the method: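 E. coli-derived enzyme, cell-free, 2 h incubation, fluorescence intensity. 25 uM duplicate single-point; hits → concentration series to 50 uM. DMSO baseline, positive/negative controls on every plate.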
# [10] = molecular target: human Phosphodiesterase 10 (PDE10), PDE10A (gene 10846) (UniProt Q9Y233); assay: NVS_ENZ_hPDE10: NovaScreen (NVS) Enzymatic Assay for human Phosphodiesterase 10 (PDE10) (AID 2283195; active means hit-call score of the fitted dose curve at least 0.9, where 1 is the maximum)
# Summary of the method: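 Fluorescence/mobility-shift readout of PDE10A enzyme activity, taken 1 h post-dosing. Primary screen in duplicate at 25 uM; actives (e.g. ≥30% inhibition) retested as singleton concentration-response, top concentration 50 uM.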
# CD69, CD69 (gene 969) = assay: BSK_SAg_CD69: BioMAP Diversity Plus: SAg Assay for CD69 Biomarker Activity (AID 2283089); conditions: primary human HUVEC with PBMC; actives raise or lower the signal
# Summary of the method: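 Values derive from bidirectional fitting relative to DMSO vehicle. Cells: umbilical vein endothelium plus peripheral blood mononuclear cells, treated 24 h before fluorescent ELISA for CD69.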
# [11] = molecular target: human Beta-secretase (BACE), BACE1 (gene 23621) (UniProt P56817); assay: NVS_ENZ_hBACE: NovaScreen (NVS) Enzymatic Assay for human Beta-secretase (BACE) (AID 2283140; active means hit-call score of the fitted dose curve at least 0.9, where 1 is the maximum;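 further: hits are inhibitors that reduce fluorescent substrate signal versus DMSO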)
# Summary of the method: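 Compounds were first tested in duplicate at 25 uM, then actives in concentration series, against recombinant BACE1 from SF9 cells. Enzyme activity was measured by fluorescence intensity 1 hour after dosing, with DMSO as negative control.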
# [12] = molecular target: human Matrix Metalloproteinase-9 (MMP9), MMP9 (gene 4318) (UniProt P14780); assay: NVS_ENZ_hMMP9: NovaScreen (NVS) Enzymatic Assay for human Matrix Metalloproteinase-9 (MMP9) (AID 2283190; active means hit-call score of the fitted dose curve at least 0.9, where 1 is the maximum;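 further: cell-free recombinant MMP9 protease activity read by fluorescent substrate signal; active means inhibition seen as loss of fluorescence signal versus DMSO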)
# Summary of the method: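 Screening concentration 25 uM, duplicate wells, then dose series for confirmation. Cell-free enzymatic reaction measured by fluorescence intensity 1 h post-dosing; decreased signal versus DMSO taken as activity.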
# [13] = molecular target: human CYP19A1, CYP19A1 (gene 1588) (UniProt P11511); assay: NVS_ADME_hCYP19A1: NovaScreen (NVS) CYP450-related Enzyme Activity (ADME) Assay for human CYP19A1 (AID 2283098; active means hit-call score of the fitted dose curve at least 0.9, where 1 is the maximum)
# Summary of the method: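 Cell-free enzyme assay with recombinant protein and a specific fluorogenic substrate, read by fluorescence intensity 0.5 h after dosing. Primary screen ran in duplicate at 10 uM; actives were retested in concentration series. Loss of signal versus acetonitrile baseline.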
# [14] = molecular target: human Ephrin type-A Receptor 1 (EphA1), EPHA1 (gene 2041) (UniProt P21709); assay: NVS_ENZ_hEphA1: NovaScreen (NVS) Enzymatic Assay for human Ephrin type-A Receptor 1 (EphA1) (AID 2283158; active means hit-call score of the fitted dose curve at least 0.9, where 1 is the maximum;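 further: activity is signal loss versus DMSO meaning EphA1 kinase inhibition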)
# Summary of the method: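 Here the EphA1 protein is recombinant and the substrate fluorescent, with electrophoretic separation before fluorescence detection at 1 hour. Signal loss against DMSO defines activity; plate controls included; follow-up concentration series reach 50 uM.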
# [15] = molecular target: human Esterase Plasma (ES), BCHE (gene 590) (UniProt P06276); assay: NVS_ENZ_hES: NovaScreen (NVS) Enzymatic Assay for human Esterase Plasma (ES) (AID 2283157; active means hit-call score of the fitted dose curve at least 0.9, where 1 is the maximum)
# Summary of the method: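 Cell-free enzyme assay using esterase extracted from human plasma; colorimetric absorbance read 0.25 hour after dosing. Single-concentration duplicate screen at 25 uM, then concentration-response up to 50 uM; loss of signal scored against DMSO baseline.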
# [16] = molecular target: human Dual Specificity Protein Phosphatase 3 (DUSP3), DUSP3 (gene 1845) (UniProt P51452); assay: NVS_ENZ_hDUSP3: NovaScreen (NVS) Enzymatic Assay for human Dual Specificity Protein Phosphatase 3 (DUSP3) (AID 2283152; active means hit-call score of the fitted dose curve at least 0.9, where 1 is the maximum;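 further: phosphatase activity of recombinant human DUSP3 on a fluorogenic substrate without cells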)
# Summary of the method: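 Cell-free assay with recombinant human DUSP3 and fluorogenic substrate, read by fluorescence intensity. Primary screen ran duplicate at 25 uM; actives followed up in concentration series; loss of signal versus DMSO scored.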
# human Phosphodiesterase 10 (PDE10), PDE10A (gene 10846), sequence (Q9Y233 whole entry, looked up): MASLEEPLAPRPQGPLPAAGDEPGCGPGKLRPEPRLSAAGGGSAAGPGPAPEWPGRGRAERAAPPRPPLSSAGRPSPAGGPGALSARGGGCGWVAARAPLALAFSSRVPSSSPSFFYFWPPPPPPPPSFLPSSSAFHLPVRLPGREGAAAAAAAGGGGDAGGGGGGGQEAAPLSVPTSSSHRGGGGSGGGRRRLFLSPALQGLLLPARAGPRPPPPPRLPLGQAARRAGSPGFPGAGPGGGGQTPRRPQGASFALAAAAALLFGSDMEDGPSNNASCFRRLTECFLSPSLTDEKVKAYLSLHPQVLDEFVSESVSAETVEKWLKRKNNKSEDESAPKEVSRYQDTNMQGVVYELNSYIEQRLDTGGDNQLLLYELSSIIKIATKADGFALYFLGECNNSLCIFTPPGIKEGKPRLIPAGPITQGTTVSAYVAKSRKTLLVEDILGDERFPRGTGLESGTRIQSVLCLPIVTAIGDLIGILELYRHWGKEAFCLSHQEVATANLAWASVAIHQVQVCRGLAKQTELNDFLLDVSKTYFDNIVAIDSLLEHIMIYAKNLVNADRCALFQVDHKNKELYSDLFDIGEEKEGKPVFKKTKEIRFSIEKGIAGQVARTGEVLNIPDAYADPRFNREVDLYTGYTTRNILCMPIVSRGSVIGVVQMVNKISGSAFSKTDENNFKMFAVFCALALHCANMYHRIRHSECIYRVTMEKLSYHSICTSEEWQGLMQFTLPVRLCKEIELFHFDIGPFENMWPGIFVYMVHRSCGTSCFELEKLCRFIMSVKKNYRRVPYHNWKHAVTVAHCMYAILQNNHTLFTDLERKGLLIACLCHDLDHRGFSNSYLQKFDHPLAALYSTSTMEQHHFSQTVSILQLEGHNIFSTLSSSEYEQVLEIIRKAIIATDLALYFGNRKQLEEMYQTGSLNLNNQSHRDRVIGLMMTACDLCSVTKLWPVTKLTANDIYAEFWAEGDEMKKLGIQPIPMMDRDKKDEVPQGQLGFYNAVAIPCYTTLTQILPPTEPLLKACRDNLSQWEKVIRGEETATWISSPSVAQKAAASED
# human Ephrin type-A Receptor 1 (EphA1), EPHA1 (gene 2041), sequence (P21709 whole entry, looked up): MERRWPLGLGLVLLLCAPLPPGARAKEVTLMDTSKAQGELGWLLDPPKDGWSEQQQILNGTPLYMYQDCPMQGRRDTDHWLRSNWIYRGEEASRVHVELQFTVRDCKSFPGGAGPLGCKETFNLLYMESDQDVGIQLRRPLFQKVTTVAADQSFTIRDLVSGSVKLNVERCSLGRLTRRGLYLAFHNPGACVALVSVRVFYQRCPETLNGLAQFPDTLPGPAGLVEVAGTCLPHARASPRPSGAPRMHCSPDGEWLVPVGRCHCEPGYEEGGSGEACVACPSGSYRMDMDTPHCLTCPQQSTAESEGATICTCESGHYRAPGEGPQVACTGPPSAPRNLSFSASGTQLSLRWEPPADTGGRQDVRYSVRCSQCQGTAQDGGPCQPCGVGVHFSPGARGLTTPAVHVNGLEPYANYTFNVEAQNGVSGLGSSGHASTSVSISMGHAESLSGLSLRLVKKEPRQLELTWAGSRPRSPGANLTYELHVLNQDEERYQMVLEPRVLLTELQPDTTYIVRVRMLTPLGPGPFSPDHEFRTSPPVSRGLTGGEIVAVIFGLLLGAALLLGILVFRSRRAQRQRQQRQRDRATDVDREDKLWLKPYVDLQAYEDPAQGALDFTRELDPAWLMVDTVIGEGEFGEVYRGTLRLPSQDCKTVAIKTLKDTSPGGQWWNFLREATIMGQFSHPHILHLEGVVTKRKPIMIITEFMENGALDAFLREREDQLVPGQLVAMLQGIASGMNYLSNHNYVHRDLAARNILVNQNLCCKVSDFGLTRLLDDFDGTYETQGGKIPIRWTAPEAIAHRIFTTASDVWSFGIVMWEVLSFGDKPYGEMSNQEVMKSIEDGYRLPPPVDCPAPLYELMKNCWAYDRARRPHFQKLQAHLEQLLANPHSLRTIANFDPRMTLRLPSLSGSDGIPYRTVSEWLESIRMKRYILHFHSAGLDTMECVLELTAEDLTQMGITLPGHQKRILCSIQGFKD
# human CYP19A1, CYP19A1 (gene 1588), sequence (P11511 whole entry, looked up): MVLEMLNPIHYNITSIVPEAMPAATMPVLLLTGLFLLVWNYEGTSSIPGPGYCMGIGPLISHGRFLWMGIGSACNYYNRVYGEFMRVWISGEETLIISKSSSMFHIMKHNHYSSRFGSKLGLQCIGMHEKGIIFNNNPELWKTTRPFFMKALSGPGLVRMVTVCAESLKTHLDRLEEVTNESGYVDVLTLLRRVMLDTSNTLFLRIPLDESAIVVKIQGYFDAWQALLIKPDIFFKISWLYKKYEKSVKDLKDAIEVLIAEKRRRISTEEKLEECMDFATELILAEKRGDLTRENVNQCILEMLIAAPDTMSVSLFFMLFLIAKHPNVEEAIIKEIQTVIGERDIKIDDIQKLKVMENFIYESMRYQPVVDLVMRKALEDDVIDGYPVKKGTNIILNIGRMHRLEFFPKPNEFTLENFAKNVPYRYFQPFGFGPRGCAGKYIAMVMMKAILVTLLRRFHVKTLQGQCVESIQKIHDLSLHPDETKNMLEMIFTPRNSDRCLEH
# human Caspase 5 (CASP5), CASP5 (gene 838), sequence (P51878 whole entry, looked up): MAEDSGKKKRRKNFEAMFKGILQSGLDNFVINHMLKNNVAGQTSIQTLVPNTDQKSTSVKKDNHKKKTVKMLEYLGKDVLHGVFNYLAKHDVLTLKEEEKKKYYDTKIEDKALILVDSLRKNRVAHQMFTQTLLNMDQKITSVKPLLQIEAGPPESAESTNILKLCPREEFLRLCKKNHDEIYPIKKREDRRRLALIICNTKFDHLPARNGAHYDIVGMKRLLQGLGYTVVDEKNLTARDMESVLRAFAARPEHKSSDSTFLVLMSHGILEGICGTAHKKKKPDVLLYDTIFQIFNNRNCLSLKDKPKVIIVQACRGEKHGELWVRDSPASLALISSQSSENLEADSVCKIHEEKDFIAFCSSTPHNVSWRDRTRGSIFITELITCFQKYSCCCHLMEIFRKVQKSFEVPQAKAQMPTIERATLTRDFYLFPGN
# human Matrix Metalloproteinase-9 (MMP9), MMP9 (gene 4318), sequence (P14780 whole entry, looked up): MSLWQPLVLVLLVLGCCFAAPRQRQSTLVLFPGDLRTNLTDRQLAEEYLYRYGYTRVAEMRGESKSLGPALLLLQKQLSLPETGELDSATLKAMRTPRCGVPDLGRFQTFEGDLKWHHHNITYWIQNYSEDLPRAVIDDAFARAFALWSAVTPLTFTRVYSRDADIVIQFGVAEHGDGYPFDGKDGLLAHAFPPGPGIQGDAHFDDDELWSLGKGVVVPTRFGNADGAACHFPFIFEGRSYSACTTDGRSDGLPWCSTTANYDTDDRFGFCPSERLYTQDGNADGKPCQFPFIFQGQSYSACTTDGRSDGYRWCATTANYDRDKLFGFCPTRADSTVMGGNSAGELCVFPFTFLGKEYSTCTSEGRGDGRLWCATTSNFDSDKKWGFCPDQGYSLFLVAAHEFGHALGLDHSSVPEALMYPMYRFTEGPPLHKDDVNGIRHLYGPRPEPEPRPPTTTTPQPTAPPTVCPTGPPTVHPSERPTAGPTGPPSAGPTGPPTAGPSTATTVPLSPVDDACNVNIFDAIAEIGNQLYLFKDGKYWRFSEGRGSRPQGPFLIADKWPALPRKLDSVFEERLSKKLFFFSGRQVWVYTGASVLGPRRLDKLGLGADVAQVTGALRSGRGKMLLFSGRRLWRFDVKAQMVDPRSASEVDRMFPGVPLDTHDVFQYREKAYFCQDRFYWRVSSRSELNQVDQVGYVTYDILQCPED
# human Beta-secretase (BACE), BACE1 (gene 23621), sequence (P56817 whole entry, looked up): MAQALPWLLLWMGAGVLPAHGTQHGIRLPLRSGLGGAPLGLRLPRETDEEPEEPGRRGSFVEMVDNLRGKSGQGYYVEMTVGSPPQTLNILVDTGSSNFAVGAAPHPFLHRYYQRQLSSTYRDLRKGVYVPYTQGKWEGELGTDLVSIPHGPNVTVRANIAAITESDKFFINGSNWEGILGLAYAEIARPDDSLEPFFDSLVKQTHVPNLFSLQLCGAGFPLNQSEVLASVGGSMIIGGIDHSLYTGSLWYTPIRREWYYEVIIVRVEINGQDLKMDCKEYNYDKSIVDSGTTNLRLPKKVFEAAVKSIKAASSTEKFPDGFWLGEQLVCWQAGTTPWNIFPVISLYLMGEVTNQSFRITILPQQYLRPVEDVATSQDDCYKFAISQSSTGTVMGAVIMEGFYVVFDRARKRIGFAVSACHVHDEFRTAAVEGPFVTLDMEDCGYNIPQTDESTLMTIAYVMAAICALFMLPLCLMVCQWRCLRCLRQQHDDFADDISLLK
# E-selectin (Homo sapiens), sequence (P16581 whole entry, looked up): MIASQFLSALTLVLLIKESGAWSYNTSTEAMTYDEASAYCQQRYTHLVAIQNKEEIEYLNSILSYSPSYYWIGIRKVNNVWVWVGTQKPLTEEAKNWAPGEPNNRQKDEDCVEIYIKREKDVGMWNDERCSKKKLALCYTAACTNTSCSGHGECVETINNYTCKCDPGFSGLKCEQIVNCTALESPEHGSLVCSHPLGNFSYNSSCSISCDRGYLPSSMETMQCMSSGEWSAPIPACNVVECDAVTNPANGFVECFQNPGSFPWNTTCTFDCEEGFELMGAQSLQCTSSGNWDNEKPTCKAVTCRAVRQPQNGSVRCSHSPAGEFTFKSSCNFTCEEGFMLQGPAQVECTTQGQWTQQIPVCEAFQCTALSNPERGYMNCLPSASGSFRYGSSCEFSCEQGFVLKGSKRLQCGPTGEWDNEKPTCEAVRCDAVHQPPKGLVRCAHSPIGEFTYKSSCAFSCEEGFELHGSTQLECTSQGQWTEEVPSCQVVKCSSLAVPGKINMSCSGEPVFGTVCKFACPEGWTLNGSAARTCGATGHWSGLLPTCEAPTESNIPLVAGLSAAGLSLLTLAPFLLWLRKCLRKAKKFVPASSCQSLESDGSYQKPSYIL
# human Dual Specificity Protein Phosphatase 3 (DUSP3), DUSP3 (gene 1845), sequence (P51452 whole entry, looked up): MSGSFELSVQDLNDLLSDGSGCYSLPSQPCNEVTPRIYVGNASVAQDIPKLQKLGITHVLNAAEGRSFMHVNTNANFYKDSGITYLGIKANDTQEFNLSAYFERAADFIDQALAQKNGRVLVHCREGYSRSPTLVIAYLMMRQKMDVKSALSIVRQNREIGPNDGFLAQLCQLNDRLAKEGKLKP
compound,measurement,setting,value
CCCCC/C=C\C/C=C\CCCCCCCC(=O)OC,AC50,[1],30 µM (active)
same,AC50,"CD40, CD40 (gene 958)",20 µM (active)
same,outcome,[2],inactive
same,AC50,[3],30.9 µM (active)
same,AC50,[4],23.2 µM (active)
same,AC50,[5],27.8 µM (active)
same,AC50,[6],13.1 µM (active)
same,outcome,[7],inactive
same,AC50,[8],6.47 µM (active)
same,AC50,[9],6.61 µM (active)
NC(=O)NNC(N)=O,outcome,[10],inactive
Nc1cccc(C(F)(F)F)c1,outcome,[10],inactive
c1ccc2c(c1)ccc1cc3c(ccc4ccccc43)cc12,outcome,[1],inactive
same,outcome,"CD40, CD40 (gene 958)",inactive
same,outcome,"CD69, CD69 (gene 969)",inactive
same,outcome,[2],inactive
same,outcome,[3],inactive
same,outcome,[4],inactive
same,outcome,[5],inactive
same,outcome,[6],inactive
same,outcome,[7],inactive
same,AC50,[9],5.15 µM (active)
same,AC50,[11],13 µM (active)
same,AC50,[12],4.46 µM (active)
CCCCCCCCCCc1ccccc1,outcome,[10],inactive
Cc1ccc(C2OC[C@@H]3OC(c4ccc(C)cc4)O[C@H]([C@H](O)CO)[C@@H]3O2)cc1 (stereo not given in full),outcome,[10],inactive
C=C(C)CCO,AC50,[10],38.2 µM (active)
CC(CC=O)CCCC(C)(C)O (stereo not given),outcome,[13],inactive
CCC(CC)C(=O)O,AC50,[14],4.56 µM (active)
Cc1cc(C)c(C)c(C)c1,outcome,[14],inactive
c1ccc2c(c1)ccc1ncccc12,AC50,[1],2.69 µM (active)
same,AC50,"CD40, CD40 (gene 958)",20 µM (active)
same,outcome,"CD69, CD69 (gene 969)",inactive
same,outcome,[2],inactive
same,outcome,[3],inactive
same,outcome,[4],inactive
same,outcome,[5],inactive
same,outcome,[6],inactive
same,AC50,[7],28.1 µM (active)
same,AC50,[15],20.2 µM (active)
CC(=O)[C@H]1[C@H](C#N)C[C@H]2[C@@H]3CC=C4C[C@@H](O)CC[C@]4(C)[C@H]3CC[C@@]21C,outcome,[13],inactive
C=CCOCC(O)CCl (stereo not given),outcome,[1],inactive
same,outcome,"CD40, CD40 (gene 958)",inactive
same,outcome,"CD69, CD69 (gene 969)",inactive
same,outcome,[2],inactive
same,outcome,[3],inactive
same,outcome,[4],inactive
same,outcome,[5],inactive
same,outcome,[6],inactive
same,outcome,[7],inactive
same,outcome,[9],inactive
same,outcome,[11],inactive
CCCCCCCC/C=C\CCCCCCCC(=O)O,outcome,[13],inactive
COCCOCCOCCOCCOC,outcome,[14],inactive
CCOC(=O)[C@H](C)O,outcome,[10],inactive
Cc1ccc(N)c([N+](=O)[O-])c1,AC50,[14],43.4 µM (active)
same,AC50,[10],25 µM (active)
C=C(C)C(=O)OCC(C)C,outcome,[10],inactive
CCCCC(CC)COC(=O)c1ccccc1O (stereo not given),AC50,[1],10 µM (active)
same,outcome,"CD40, CD40 (gene 958)",inactive
same,outcome,"CD69, CD69 (gene 969)",inactive
same,outcome,[2],inactive
same,outcome,[3],inactive
same,AC50,[4],18.4 µM (active)
same,outcome,[5],inactive
same,AC50,[6],17.8 µM (active)
same,outcome,[7],inactive
same,AC50,[11],11.1 µM (active)
CC1OC1C1CCC2(C)OC2C1 (stereo not given),outcome,[1],inactive
same,outcome,"CD40, CD40 (gene 958)",inactive
same,outcome,"CD69, CD69 (gene 969)",inactive
same,outcome,[2],inactive
same,outcome,[3],inactive
same,outcome,[4],inactive
same,outcome,[5],inactive
same,outcome,[6],inactive
same,outcome,[7],inactive
same,outcome,[10],inactive
OCCCS,outcome,[10],inactive
CC(C)(C)c1n[nH]c(=O)n(N)c1=O,outcome,[10],inactive
S=C(NC1CCCCC1)NC1CCCCC1,outcome,[1],inactive
same,outcome,"CD40, CD40 (gene 958)",inactive
same,outcome,"CD69, CD69 (gene 969)",inactive
same,outcome,[2],inactive
same,outcome,[3],inactive
same,outcome,[4],inactive
same,outcome,[5],inactive
same,outcome,[6],inactive
same,outcome,[7],inactive
same,outcome,[14],inactive
same,AC50,[12],6.33 µM (active)
CCC(C)C=O (stereo not given),AC50,[12],8.8 µM (active)
same,AC50,[10],16.2 µM (active)
CC1(C)S[C@@H]2[C@H](NC(=O)COc3ccccc3)C(=O)N2[C@H]1C(=O)O,outcome,[11],inactive
O=C1CCC(=O)N1Cl,AC50,[16],16.5 µM (active)
CNC(=S)N(C)C,AC50,[14],18.6 µM (active)
same,AC50,[12],1.04 µM (active)
O=CN1CCCCC1,outcome,[10],inactive
Cn1c(=O)[nH]c2ncn(C)c2c1=O,outcome,[10],inactive
O=C1CCCC(=O)O1,outcome,[10],inactive
